Several values for one entry are separate records, joined by “and”; a condition that tells them apart may be missing. Equal values may be shown once.
What follows are molecules tested on H9c2 (assay: protection of cardiomyocytes from stress damage, SAR follow-up, cell-based, panel, H9c2 and HL-1, ATP luminescence, set 2 (AID 651871;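 also: cells exposed to stressor for 2 h before ATP readout; reference of the scale not given here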)). Settings: H9c2/HL-1 cardiomyocytes, 2-deoxyglucose stress, with 2-deoxyglucose; run 9, at 79 µM (top of the series).

Structure (SMILES) | activity (protection/inhibition)
COc1ccc2c(c1OC)C(=O)N1c3ccccc3C(=O)N(Cc3cccc(Cl)c3Cl)C21 (stereo not drawn) | 81.1% and 78.3% and -1.59%
COc1ccc2nc(-c3cc(OC)c(OC)c(OC)c3)cc(C(=O)NCC(=O)Nc3ccc(C(C)=O)cc3)c2c1 | 84.5%
CCOC(=O)c1cccc(NC(=O)CNC(=O)c2cc(-c3cc(OC)c(OC)c(OC)c3)nc3ccccc23)c1 | 90.9%
